# The sample as a whole holds a higher share of hits than the screen did.
# TbREL1 inh: TbREL1 inhibition, primary screen; TbREL1 RNA ligation, FRET fluorescence; AID 1117264; inhibition, % at 9.66 µM; hit rate 0.49% among 89,000; P86926;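 active means inhibition above the mean inhibition across all screened compounds plus 3 SD, cut at about 11% in these data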;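 further: 0% = plate median of test wells and 100% = NSC42067 control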
# TbREL1 conf: TbREL1 inhibition, confirmation; shares compounds with TbREL1 inh; TbREL1 RNA ligation, FRET fluorescence; inhibition, % at 9.66 µM; hit rate 37% among 390; AID 1117282;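 active means mean inhibition across replicates above a set limit taken from the earlier primary screen, cut at about 11% in these data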;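 further: 0% = REL1 with substrate and DMSO and 100% = REL1 plus control inhibitor NSC42067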
# The depositor's hits bear a star.
SMILES,TbREL1 inh,others
O=C(Nc1ccc(NC(=O)c2ccccc2Cl)c(Cl)c1)c1ccccn1,5,
CC(=O)Nc1sc2c(c1-c1nc3ccccc3s1)CCCN(C(C)C)C2,0,
O=C(CN1C(=O)c2ccccc2C1=O)Nc1cccc2cccnc12,-4,
O=C(CN1C(=O)C2(OCCCO2)c2ccccc21)NCc1ccccc1Cl,0,
O=C(COc1ccc(F)cc1Cl)Nc1nnc(-c2ccc(F)c(F)c2)o1,5,
COc1cccc(-c2nnc3sc(-c4ccc(Br)o4)nn23)c1,-1,
CSc1ccccc1NC(=O)c1cccs1,5,
COc1ccc(Cl)cc1N(CC(=O)N1CCCC1)S(=O)(=O)c1ccc(C)cc1,12*,TbREL1 conf=4
O=c1cc(CN2CCc3ccccc32)nc2sccn12,15*,TbREL1 conf=22*
COc1ccc2ccccc2c1C=Nn1c(-c2n[nH]c3c2CCC3)n[nH]c1=S,-5,
Cc1nnc(SCC(=O)NC2CCCc3c2cnn3-c2ccc(F)cc2F)o1 (stereo not drawn),-1,

# Assay outcomes: PubChem BioAssay, The Scripps Research Institute Molecular Screening Center
